In ChEMBL document CHEMBL3988442, “University of Dundee, Small-Polar-MMV Screening Library” (2021):
Hit rate of the full screen: of about 69,000 compounds, about 420 (0.61%) showed an effect of 50% or more. Shown is part of a subset that was picked to be rich in strong results.

What follows are compounds tested against T1, Histidine--tRNA ligase (Leishmania infantum) (UniProt A4I591) (assay: Leishmania infantum Histidine tRNA synthetase (LdHisRS)). Conditions: 30 µM.
T1 sequence (whole entry): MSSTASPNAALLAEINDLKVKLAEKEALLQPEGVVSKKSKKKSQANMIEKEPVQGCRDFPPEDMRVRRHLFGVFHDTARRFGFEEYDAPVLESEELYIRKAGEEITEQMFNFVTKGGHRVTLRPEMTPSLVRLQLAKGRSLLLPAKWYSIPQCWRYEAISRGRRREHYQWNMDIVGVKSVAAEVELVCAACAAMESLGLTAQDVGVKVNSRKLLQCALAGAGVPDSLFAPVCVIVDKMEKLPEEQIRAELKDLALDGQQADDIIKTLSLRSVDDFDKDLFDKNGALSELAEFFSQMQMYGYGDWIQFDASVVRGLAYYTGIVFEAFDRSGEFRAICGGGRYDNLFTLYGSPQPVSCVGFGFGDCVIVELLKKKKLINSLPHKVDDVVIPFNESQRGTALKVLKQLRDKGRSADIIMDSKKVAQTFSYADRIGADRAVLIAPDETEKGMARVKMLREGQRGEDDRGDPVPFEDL
Format: functional
Design: scale not given: in the data most compounds retested in dose-response had high values

| Compound | Percent Effect [%] |
| --- | --- |
| NC(=O)c1ccc(N2CCCCC2)c(NC(=O)c2cc(Br)ccc2F)c1 | 36.8 |
| CCS(=O)(=O)N1C[C@H]2CN(Cc3cccnc3)C(=O)[C@H]2C1 | 0 |
| O=C(Cc1cnc(-c2c(Cl)cccc2Cl)s1)N1CCOCC1 | 64.8 |
| COc1ccc(OC)c(C2CCN(CC(C)(C)N3CCOCC3)C2)c1 (configuration not stated) | 12.7 |
| Cn1ncc2c1NC(=O)CC2c1ccccc1Cl (configuration not stated) | 14.3 |
| COCCN1C(=O)C[C@H]2[C@H]1CCN2C(=O)c1ccc[nH]1 | 22.6 |
| COC(=O)[C@@H](NC(=O)c1coc(COc2cccc(F)c2)n1)C(C)C | 6.58 |
| Cc1nc(CN2C(=O)CC[C@@H]3[C@H]2CCN3C(=O)C2CCCO2)cs1 (some centres not stated) | 15.4 |
| Cc1n[nH]c(CN2CCN(Cc3ccccc3)[C@@H]3CS(=O)(=O)C[C@@H]32)n1 | 32 |
| Cc1oncc1C(=O)N[C@@H]1CN(Cc2ccco2)C[C@@H]2CCCO[C@@H]21 | 4.54 |
| COc1ccccc1N1CCC(CNCc2cccc(OC)c2OC)C1 (configuration not stated) | 59.5 |
| COCCNC(=O)Cn1c(-c2ccco2)cc2cccnc21 | 14.8 |
| Cc1cc(N2CCC(C(=O)N(C)C)CC2)nc(-c2ccncc2)n1 | 17.1 |
| CCC(=O)NCC(=O)Nc1c(C)cnn1Cc1cc(F)ccc1F | 14.5 |
| CN(CCOCC1CC1)C(=O)Cn1cccc(C(F)(F)F)c1=O | 15.4 |
| CC(C)N(C(=O)Cn1c(-c2ccco2)cc2cccnc21)C(C)C | 20.1 |
| COc1cccn(CC(=O)N(C)CCSC)c1=O | 32 |
| NC(=O)N1C[C@@H]2CN(C(=O)c3ccco3)C[C@@H]2C1 | 15.5 |
| O=C(N[C@@H]1CN(c2ncccn2)[C@@H]2CCCO[C@@H]21)c1cnccn1 | 18.9 |
| CC(C(=O)N1CCc2ccccc2C1)N(C)Cc1cscn1 (configuration not stated) | 3.9 |
| CN(CCCOc1ccccc1Cl)C(=O)CN1C[C@@H]2CC[C@H](CC1=O)N2 | 17.7 |
| Cc1ncc2c(n1)CN(CC1CCCCO1)CC2 (configuration not stated) | 25.7 |
| O=C(Nc1cccnc1)[C@H]1C[C@@H]2CN(Cc3ccc(F)cc3)C[C@H]1O2 | 10 |
| O=C([C@@H]1C[C@@H]2CCN(C3CCOCC3)C[C@@H]2O1)N1CCOCC1 | 8.33 |

| Compound | Percent Effect [%] |
| --- | --- |
| COCC(=O)N1C[C@H]2CNC[C@@]2(C(=O)NCc2snnc2C)C1 | 18.6 |
| COc1ccc(Oc2ncccc2F)cc1CN1CCCC1 | 15.8 |
| COCCN1CCC(C)(c2cc(O)[nH]n2)CC1 | 50 |
| CC(C)Oc1cccc(CN(C)C(=O)Nc2cccn(C)c2=O)c1 | 13.9 |
| CNC(=O)[C@@]12CCCN(c3ncccn3)[C@@H]1CN(c1ncc(F)cn1)C2 | 16.8 |
| COc1cccc(OCC(=O)Nc2cc(C)cnc2OC)c1 | -3.17 |
| NCc1ccnc(Oc2ccc(F)cc2)c1 | 30.1 |
| NC(=O)NCC(=O)N1C[C@H]2CC[C@@H]1CN(Cc1cscn1)C2 | 0 |
| CC1CCN(c2ncc3c(n2)CN(c2ccc(F)cc2)C3=O)CC1 | 12.4 |
| Cc1noc(C)c1C(=O)N1CCC(Nc2cccnn2)CC1 | 60.5 |
| O=C(N1CCOCC1)[C@@]12CCO[C@@H]1CCN(C1CCCCC1)C2 | 20.5 |
| COc1cnc(N2CC(N3CCOCC3)C2)nc1-c1ccnn1C | 92.2 |
| C[C@H](NS(C)(=O)=O)C(=O)NCc1cc(-c2ccco2)n[nH]1 | 51.4 |
| COc1ccccc1C(=O)N1CCOC2(CCCN(C(C)=O)C2)C1 (configuration not stated) | 8 |
| CN1CCN(Cc2nnc(C3CCN(C4CCCCC4)CC3)n2C)CC1 | 13.2 |
| Cc1nc(CN2CCc3nn(C)c(=O)cc3C2)oc1C | 14.9 |
| O=C(NCC1CC1)[C@H]1C[C@H]2OCC[C@H]2N(Cc2ccoc2)C1 | 10.5 |
| Cc1oncc1C(=O)N1CC[C@H]2C[C@H](c3ccncn3)O[C@@H]2C1 | 7.27 |
| O=C(NCCNc1cncc(Br)c1)c1ccc(O)cc1 | 42.5 |
| CS(=O)(=O)N1CCO[C@@H]2CN(C(=O)N3CCOCC3)CC[C@@H]2C1 | 4.5 |
| c1ccc2c(c1)CCN(c1nc(-c3ccncc3)nc3c1CCNC3)C2 | 101 |
| CN(C)C(=O)N1C[C@@H]2CC[C@H](C1)N(C(=O)c1c(Cl)cccc1Cl)C2 | 8.06 |
| Cc1nccn1CCCn1cncc1-c1ccc2c(c1)CCC(C)N2C (configuration not stated) | 83.2 |
| O=C(NCc1ccco1)[C@@]12CCO[C@@H]1CCN(CC1CCOCC1)C2 | 20 |

| Compound | Percent Effect [%] |
| --- | --- |
| NC(=O)C1=NC2=NS(=O)(=O)c3ccccc3N2N1Cc1ccc(Br)cc1 | 59.7 |
| COCCN1CCCn2cnc(CN(C)C(C)C)c2C1 | 30 |
| COCC(O)CNc1cncc(Br)c1 (configuration not stated) | 60.3 |
| O=C(NC[C@H]1CC[C@H](c2nnc(-c3cccnc3)o2)CC1)C1CC1 | -19.9 |
| CC(C)(C)SCCN1CC(=O)N2CC[C@@H](O)C[C@H]2C1=O | 10.6 |
| Cc1oncc1C(=O)N1CC[C@H]2[C@H](CO[C@@H]2CNS(C)(=O)=O)C1 | 28.6 |
| c1ccc2sc(N3CCCN(c4ncnc5c4CCNC5)CC3)nc2c1 | 57.1 |
| CN1C[C@H]2CN(Cc3cccc(OC(F)(F)F)c3)CCN2C1=O | 21.6 |
| O=C(Cc1csc(-c2ccco2)n1)N1CCN(c2cnccn2)CC1 | 56.8 |
| O=C(Nc1cnccn1)[C@@H]1COC[C@H]2CN(C3CCC3)C[C@H]21 | 12.3 |
| CC(=O)N1CCN(C(=O)C(C)Nc2ccc3ncsc3c2)CC1 (configuration not stated) | 28.9 |
| NC(=O)c1ccccc1-n1cc(-c2cccc(C(=O)O)c2)cn1 | 52.6 |
| CN(C(=O)c1ccccn1)c1nc2c(s1)CCc1c-2cnn1C | 103 |
| O=C1CC(c2ccc(C(=O)O)cc2)c2ncn(-c3cccc(F)c3)c2N1 (configuration not stated) | 46.6 |
| COC1CCN(C(=O)Cn2cccc(C(F)(F)F)c2=O)C1 (configuration not stated) | 18.8 |
| O=C([C@H]1C[C@@H]2CCN(c3cccc(F)c3)C[C@H]2O1)N1CCCCO1 | 22.2 |
| COCCN1CCN(Cc2ccc(C(C)=O)cc2)[C@H]2CS(=O)(=O)C[C@H]21 | 22.2 |
| COC[C@@]12CCC[C@@H]1CN(C(=O)CN(C)C)C2 | 5.77 |
| CCn1cc(CNc2ccc3nccnc3c2)cn1 | 90.9 |
| COCc1nc2cc(NCc3csc(C)n3)ccc2o1 | 29.5 |
| CC(C)C(=O)N1CC[C@H]2N(C)CC[C@@]2(C(=O)Nc2cccnc2)CC1 | 8.11 |
| Cc1nc(CN2C(=O)CC[C@@H]3[C@H]2CCN3C2CCOCC2)cs1 | 9.57 |
| CNC(=O)NC(=O)CN1CCN(CC2CC2)c2ccccc21 | 31.2 |
| CCN1CC[C@@]2(C(=O)N(C)C)CCN(C(=O)NC(C)C)CC[C@@H]12 | 15.5 |
